Bioassay records as filed in PubChem BioAssay.
TLR9-MyD88 block – inhibitors of human TLR9-MyD88 binding | 340,000 compounds, 0.21% hits | inhibition, % at 4.98 µM | CHO BLA complementation TLR9-MyD88, CCF4 FRET ratio | Q9NR96+Q99836 | AID 504734;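 active means inhibition above the mean over all tested compounds plus 3 SD, cut at about 21% in these data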;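 further: 0% = DMSO only wells and 100% = clavulanate BLA inhibitor control wells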
NTR1 ag – activates human neurotensin receptor 1; P30989; 330,000 compounds, 0.17% hits; NTR1-U2OS beta-arrestin-GFP spot imaging, agonist mode; activation, % at 20 µM;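 active means activation at or above 40% of the spot to cytoplasm intensity ratio, with at least 20 cells analyzed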;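 further: 0% = DMSO without peptide and 100% = 100 nM NTR1 peptide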
B2AR ag – activates human beta-2 adrenergic receptor causing internalization; Am2.2-beta2AR cells, FAP receptor internalization, flow cytometry; response, % (concentration not given with the values); P07550; 340,000 compounds, 0.43% hits;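 active means response above a set limit, near 3 SD of response in nonfluorescent compounds, cut at about 42% in these data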
ABHD5 PLIN5 PPI – inhibitors of human ABHD5-perilipin-5 interaction; Q00G26+Q8WTS1; 360,000 compounds, 0.78% hits; inhibition, % at 4 µM; AID 602281; Split G. princeps luciferase complementation, luminescence, 4 h;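 active means inhibition above the mean inhibition across every tested compound plus 3 SD, cut at about 22% in these data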;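 further: 0% = DMSO only wells and the 100% control is not disclosed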
TLR4-MyD88 BLA – TLR4-MyD88 interaction inhibition in cells; O00206+Q99836; HeLa CL3-4 TLR4/MyD88 BLA complementation, FRET ratio; inhibition, % at 8.4 µM; 200,000 compounds, 0.18% hits; AID 861; in the data active means inhibition above about 25%;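 further: 0% = vehicle and 100% = reference inhibitor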
NOD2 RIPK2 PPI – blocks binding of human NOD2 to RIPK2; 360,000 compounds, 0.38% hits; inhibition, % at 4.98 µM; CHO BLA complementation NOD2-RIPK2, CCF4 ratio; AID 624267; in the data active means inhibition above about 21%;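 further: 0% = vehicle only and 100% = reference blocker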
Target sequence (O43353 whole entry, looked up): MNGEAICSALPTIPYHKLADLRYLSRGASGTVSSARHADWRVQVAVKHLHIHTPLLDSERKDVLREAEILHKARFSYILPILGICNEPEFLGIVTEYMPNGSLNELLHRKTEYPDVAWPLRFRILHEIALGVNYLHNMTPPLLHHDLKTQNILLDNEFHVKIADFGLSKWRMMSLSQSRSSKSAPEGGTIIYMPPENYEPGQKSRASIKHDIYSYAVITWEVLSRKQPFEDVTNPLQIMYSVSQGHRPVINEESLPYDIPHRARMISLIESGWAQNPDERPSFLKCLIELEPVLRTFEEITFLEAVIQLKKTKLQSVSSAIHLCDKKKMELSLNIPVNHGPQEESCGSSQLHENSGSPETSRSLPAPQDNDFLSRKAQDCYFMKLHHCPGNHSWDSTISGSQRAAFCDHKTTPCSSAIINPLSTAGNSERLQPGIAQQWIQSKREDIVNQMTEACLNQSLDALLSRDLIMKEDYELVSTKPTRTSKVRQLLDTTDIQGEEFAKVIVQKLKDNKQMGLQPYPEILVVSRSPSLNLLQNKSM
TLR9-MyD88 cf – confirmation of human TLR9-MyD88 binding inhibitors; CHO TLR9/MyD88 BLA complementation, CCF4 FRET ratio; AID 540250; inhibition, % at 4.98 µM; shares compounds with TLR9-MyD88 block; 680 compounds, 51% hits;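 active means mean inhibition across three repeats above about 21% taken from the earlier screen, limit read from the data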;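 further: blue over green emission ratio reports constitutive TLR9 MyD88 association via BLA complementation; 0% = DMSO vehicle wells and 100% = clavulanate BLA inhibitor wells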
BLA counter-1 – non-selective beta-lactamase inhibitors in TLR9-MyD88 counter-screen | shares compounds with TLR9-MyD88 block | CHO-BLA cells, CCF4 FRET ratio, BLA reporter | inhibition, % at 4.98 µM | 680 compounds, 7% hits | AID 540251;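 active means mean inhibition above a 50% cutoff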;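 further: counterscreen of TLR9-MyD88 hits on CMV-driven BLA in CHO-K1 cells; 0% = DMSO alone and 100% = clavulanate blocking BLA; higher means less blue over green ratio so more BLA blockade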
TLR9 CHO tox – CHO cell toxicity counter-screen for TLR9-MyD88 inhibitors; TLR9-MyD88 CHO cells cytotoxicity, luminescence; shares compounds with TLR9-MyD88 block; inhibition, % at 4.98 µM; 680 compounds, 39% hits; in the data active means inhibition above about 11%
ABHD5-PLIN5 conf – confirmation of human ABHD5-PLIN5 interaction inhibitors | shares compounds with ABHD5 PLIN5 PPI | biochemical ABHD5-PLIN5 interaction, luminescence | inhibition, % at 4 µM | 2,200 compounds, 67% hits | AID 651612; in the data active means inhibition above about 23%;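 further: 0% = DMSO vehicle wells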
HNF4 split-luc – active in HNF4 split-luciferase counter-screen for ABHD5-PLIN5 inhibitors. shares compounds with ABHD5 PLIN5 PPI. HNF4 dimerization, luminescence, biochemical. inhibition, % at 4 µM. 2,200 compounds, 77% hits;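 active means mean inhibition across replicate wells exceeding the computed hit threshold, cut at about 13% in these data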;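 further: light from luciferase halves that rejoin when HNF4 fusion proteins dimerize; 0% = DMSO only wells and the 100% control is not given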
NOD2-RIPK2 conf – confirmation of human NOD2-RIPK2 interaction inhibitors. shares compounds with NOD2 RIPK2 PPI. CHO cells, NOD2-RIPK2 BLA complementation, CCF4 FRET. inhibition, % at 4.98 µM. 1,200 compounds, 70% hits. AID 624370;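 active means mean inhibition across replicates above a set limit taken from the earlier primary screen, cut at about 21% in these data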;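 further: 0% = DMSO-only wells and the high end = clavulanate BLA-blocked wells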
BLA counter-2 – hits BLA reporter in NOD2-RIPK2 inhibitor counterscreen | shares compounds with NOD2 RIPK2 PPI | CHO BLA reporter, CCF4 FRET ratio | inhibition, % at 4.98 µM | 1,200 compounds, 57% hits;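 active means mean inhibition above the low-control mean inhibition plus three low-control SD, cut at about 11% in these data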;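 further: 0% = DMSO only wells and 100% = clavulanate high control wells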
Starred values were filed as active, the others as inactive; . = no result given. In the library only some 1.5% were active in any assay of this set; here they are far more common.

SMILES | TLR9-MyD88 block | NTR1 ag | B2AR ag | ABHD5 PLIN5 PPI | TLR4-MyD88 BLA | NOD2 RIPK2 PPI | TLR9-MyD88 cf | BLA counter-1 | TLR9 CHO tox | NOD2-RIPK2 conf | BLA counter-2 | others
C[C@H](c1ccccc1)N1C[C@@H](COCc2ccccc2)Oc2cc(N3CC[C@@H](N(C)C)C3)ccc2S1(=O)=O | . | . | . | 11.3 | . | -7.3 | . | . | . | . | .
CC1(Br)C(Sc2ccccc2[N+](=O)[O-])=Nc2ccccc21 (centres undefined) | . | . | . | -11.6 | . | -0.2 | . | . | . | . | .
O=C(CN1C(=O)c2cccc3cccc1c23)Nc1ccccc1C(=O)NCc1ccco1 | 31.7* | 3.0 | 9.2 | 22.9* | -3.9 | 23.0* | 7.9 | 11.9 | 3.1 | 22.0* | 22.1*
COc1cccc(CNC(=O)[C@@H]2CCCN2C(=O)[C@H]2CCCCN2C(=O)c2c(F)cccc2F)c1 | . | . | . | -1.2 | . | -5.2 | . | . | . | . | .
CCOC(=O)c1ccc(NC(=O)c2nc(S(=O)(=O)Cc3ccccc3)ncc2Cl)cc1 | 41.6* | 0.0 | 15.1 | 49.5* | . | 55.0* | 30.4* | 22.7 | 99.2* | 86.9* | 49.7* | ABHD5-PLIN5 conf=92.0*;HNF4 split-luc=92.3*
O=C(OCc1cn([C@H]2CN(C(=O)C3CCCCC3)[C@@H](c3ccccc3)C[C@@H]2O)nn1)c1ccccc1 | -19.5 | . | . | -9.7 | . | -4.6 | . | . | . | . | .
CC(=O)Oc1ccc(-c2cc3ccccc3oc2=O)cc1 | -12.8 | 0.4 | -2.8 | -2.8 | . | 2.7 | . | . | . | . | .
COc1ccccc1N(CC(=O)N/N=C/c1ccc(OCC(=O)NCc2ccco2)cc1)S(=O)(=O)c1ccc(C)cc1 | -5.1 | 1.1 | 8.9 | -0.8 | -8.0 | -12.2 | . | . | . | . | .
CC(=NNc1nc2ccccc2o1)c1cc2ccccc2cn1 | 60.0* | . | -133.8 | 4.3 | . | 42.7* | 67.1* | 66.2* | 73.5* | 90.2* | 91.2*
C1=C(c2ccc(-c3ccccc3)cc2)Nc2ncnn2C1c1ccco1 (centres undefined) | 27.3* | . | 4.2 | -2.6 | 1.0 | 38.8* | 7.0 | 1.2 | 2.4 | 5.0 | 2.6
Nc1cccc2c1C(=O)N(CCOc1ccc(F)cc1)C2=O | 23.2* | -0.2 | -3.8 | -0.2 | . | 22.1* | 15.5 | 17.7 | 3.2 | 33.3* | 43.6*
COc1ccc(C2C=C(c3ccc(C)cc3)Nc3ncnn32)cc1 (centres undefined) | 40.6* | . | -12.4 | 6.5 | 19.1 | 51.7* | -2.1 | 1.3 | -1.0 | 10.6 | 10.0
COC(=O)[C@@]12C[C@@H](CC(=O)NCC34CC5CC(CC(C5)C3)C4)C(=O)N(Cc3ccc4c(c3)OCO4)C1=CCC(C)(C)C2 | . | . | . | -8.9 | . | 2.3 | . | . | . | . | .
COc1ccc2nc(C)cc(NCc3ccc(F)cc3)c2c1 | 38.0* | 4.7 | -402.1 | 6.2 | . | 24.4* | 21.6* | 18.1 | 29.7* | 44.9* | 44.3*
NNC(=O)c1oc2nc(-c3ccc(Cl)cc3)cc(-c3ccccc3)c2c1N | 24.4* | . | -13.1 | -10.2 | . | 25.9* | 45.5* | 41.4 | 1.0 | 62.2* | 67.1*
O=C([C@H]1O[C@@H](n2ccc(=O)[nH]c2=O)[C@H](O)[C@@H]1O)N(CCC1=CCCCC1)CC1CC1 | . | . | . | -2.3 | . | -9.2 | . | . | . | . | .
OCCN(CCO)c1nc(N2CCCCC2)c2nc(N(CCO)CCO)nc(N3CCCCC3)c2n1 | 25.3* | 4.6 | 11.2 | -3.8 | 9.7 | 36.3* | 16.4 | 20.2 | 1.8 | 47.1* | 51.1*
